Consider 33 molecules from PubChem BioAssay (NCATS).

Inconclusive results are not listed. A call without a number means that no potency is given here. The source made the active and inactive calls. Calls come from the whole dose curve; as a rule, active = well fitted cell-killing curve with a large enough effect; inconclusive = small, poorly fitted or top-dose-only effect; inactive = flat fitted curve, though single readings scatter.

The nature of the assay: qHTS of pediatric cancer cell lines to identify multiple opportunities for drug repurposing: Primary screen for U-2 OS cells (AID 1347096). Note: nearly all actives have a fitted effect of over 50% in size. The following applies: U-2 OS viability, CellTiter-Glo luminescence, 48 h; series mostly up to 46 µM. The method in brief:
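Viability after 48 h compound treatment at 37C, 500-1,000 cells/well, read as ATP luminescence with CellTiter-Glo. Primary screens used 11-point (MIPE, 0.78 nM-46 µM) or 8-point (NPC, 0.59 nM-46 µM) final concentrations; follow-up screens used 11-point dilutions.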
On the technique in general: In qHTS, concentration-response curves come from the screen itself.
For the molecule `CN(C)[C@@H](CCOc1cccc2ccccc12)c1ccccc1`, the Potency result is “inactive”.
Take `O=c1cc(N2CCOCC2)oc2c(-c3ccccc3)cccc12`: the Potency result is “inactive”.
Turning to `Nc1nc(OCc2ccccc2)c2[nH]cnc2n1`, the Potency entry was “inactive”.
As for `CC(C)c1nc(CN(C)C(=O)N[C@H](C(=O)N[C@@H](Cc2ccccc2)C[C@H](O)[C@H](Cc2ccccc2)NC(=O)OCc2cncs2)C(C)C)cs1`, the entry is “inactive”; as for `CC(=O)N1CCN(c2ccc(OC[C@H]3CO[C@](Cn4ccnc4)(c4ccc(Cl)cc4Cl)O3)cc2)CC1`, “inactive”; as for `COC(=O)C1=C(C)NC(C)=C(C(=O)OC(C)C)C1c1cccc2nonc12` (stereo not drawn), “inactive”.
The result for `CN(C)c1ccc(O)c2c1C[C@H]1C[C@H]3[C@H](N(C)C)C(=O)C(C(N)=O)=C(O)[C@@]3(O)C(=O)C1=C2O` reads “inactive”; that for `Cc1cc2cc3c(C)cc(=O)oc3c(C)c2o1`, “inactive”.
As for `C[C@@H](c1ncncc1F)[C@](O)(Cn1cncn1)c1ccc(F)cc1F`, the entry is “inactive”; as for `C=C(c1ccc(C(=O)O)cc1)c1cc2c(cc1C)C(C)(C)CCC2(C)C`, “inactive”.
Turning to `C[C@H](Cn1cnc2c(N)ncnc21)OCP(=O)(O)O`, the Potency result is “inactive”.
Consider `Oc1ccc2ccccc2c1SSc1c(O)ccc2ccccc12`, for which the Potency entry was “inactive”.
As for `CCCc1cc(=O)[nH]c(=S)[nH]1`, the entry is “inactive”; as for `CCN(CC)CCOc1ccc(Cc2ccccc2)cc1`, “inactive”; as for `CC1(C)CCC(C)(C)c2cc(NC(=O)c3ccc(C(=O)O)cc3)ccc21`, “inactive”.
The result for `Cc1cccc(CN2CCN(C(c3ccccc3)c3ccc(Cl)cc3)CC2)c1` (stereo not drawn) reads “inactive”; that for `CS(=O)(=O)OCCCCOS(C)(=O)=O`, “inactive”; that for `O=C(NC(Cc1cc(=O)[nH]c2ccccc12)C(=O)O)c1ccc(Cl)cc1` (stereo not drawn), “inactive”.
`CCOC(=O)C(C)Oc1cccc2c(=O)n(CC(=O)Nc3ccc4c(c3)OCCO4)ccc12` (stereo not drawn): the Potency entry was “inactive”.
With `O=C(NCC1CCCCN1)c1cc(OCC(F)(F)F)ccc1OCC(F)(F)F` (stereo not drawn), the Potency result was “inactive”.
As for `O=C(c1ccccc1)c1ccc2n1CCC2C(=O)O` (stereo not drawn), the entry is “inactive”.
As to `Clc1ccc(C(Cn2ccnc2)OCc2c(Cl)cccc2Cl)c(Cl)c1` (stereo not drawn), the Potency entry is “inactive”.
As to `Nc1nc(Cl)nc2c1ncn2[C@H]1C[C@H](O)[C@@H](CO)O1`, the Potency result was “inactive”.
As for `Cc1cc(O)c2c(c1)C(=O)c1cc(O)cc(O)c1C2=O`, the entry is “inactive”; as for `c1ccc2[nH]c(-c3cscn3)nc2c1`, “inactive”; as for `O=C(CCc1ccc(O)cc1)c1c(O)cc(O)cc1O`, “inactive”.
Take `COC1=C(OC)C(=O)C(CCCCCCCCCCO)=C(C)C1=O`: the Potency result is “inactive”.
As for `Cc1cc(C2CCCCC2)n(O)c(=O)c1`, the entry is “inactive”.
The result for `CC(=O)O[C@H]1C(=O)[C@@]2(C)C([C@H](OC(=O)c3ccccc3)[C@]3(O)C[C@H](OC(=O)[C@H](O)[C@@H](NC(=O)c4ccccc4)c4ccccc4)C(C)=C1C3(C)C)[C@]1(OC(C)=O)CO[C@@H]1C[C@@H]2O` (stereo partly drawn) reads “inactive”; that for `O=c1ccc2ccc(O)c(O)c2o1`, “inactive”.
The result for `COc1cc(C(C)=O)ccc1OCCCN1CCC(c2noc3cc(F)ccc23)CC1` reads “inactive”.
`CN(C)CCCC1(c2ccc(F)cc2)OCc2cc(C#N)ccc21` (stereo not drawn): the Potency entry was “inactive”.
Take `OC(CN1CCN(c2cccc(Cl)c2)CC1)C(c1ccccc1)c1ccccc1` (stereo not drawn): the Potency entry was “inactive”.
